This note sets out measurements from PubChem BioAssay AID1347426 (Functional Genomics Laboratory (NCATS/FGL), 2020).

Out of some 31,000 sequences screened, about 1,400 (4.5%) were called active.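 How the source made its calls: active means median seed-adjusted z-score above 1 or below -1; inactive means the rest.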 Many of the other results were omitted from the sample, so actives are more common in it than they were.

This test is described as follows: Novel Modifiers of Survival Motor Neuron (SMN) Protein: Gene Identification via Genome-wide siRNA Screen.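 Further: luminescence tracks full-length SMN protein made from the SMN2 reporter.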 The settings on record: HEK293T SMN2-luciferase reporter, siRNA knockdown, 72 h; actives lie on both sides. The method in brief: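 HEK293T cells stably carrying an SMN2 promoter/splicing cassette–luciferase reporter were reverse-transfected with 1 pmol siRNA per well (druggable-genome library, 3 siRNAs per gene) and grown 72 h at 37 °C. Luminescence, normalized to negative-control siRNA and log10-transformed, was scored as MAD.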
(In general: A reporter such as luciferase makes a cellular process visible.)
As for CGAUGUCUAGAGAACAGCATT against LAMB1, the median seed-adjusted z-score was 1.07 (active). In the case of CCAGCCGUGUUGUAGCUAATT against S100B it was 0.862 (inactive). For GAACAGAUCCGGAAGAAGATT against NR1H2, the median seed-adjusted z-score is 0.069 (inactive). In the case of CCAUCGCCUUGAAGGAGAATT against RNF31, the median seed-adjusted z-score is -0.687 (inactive).

On to GGGACGAUAUUUUAUGCAUTT against AHRR, for which the median seed-adjusted z-score was -0.636 (inactive). On to CCUCCUCGAUGCCUACAAATT against DIO2, for which the median seed-adjusted z-score is -0.549 (inactive). In the case of GGAAGACUCAUUGAACAUATT against CASP1, the median seed-adjusted z-score was -0.331 (inactive). For GCUGUUACCUCGACGAGUATT against TSC2, the median seed-adjusted z-score was 1.11 (active). Consider CUUCCACCCGAGUACCUUUTT against HDAC10, for which the median seed-adjusted z-score is -0.165 (inactive). In the case of GGAGAUCUAUUCAAUGGGATT against SRPK1, the median seed-adjusted z-score was 0.37 (inactive).

As for GUAGCUCCGAGGUCUGAUATT against SMARCA4, the median seed-adjusted z-score is 0.223 (inactive). Consider GUGUCGAGCUUGCAACUGUTT against LAMC2, for which the median seed-adjusted z-score is -0.186 (inactive). For GCUUACUAGUUUGAACGGATT against SPATA5, the median seed-adjusted z-score was -1.04 (active). Take CCAUUGAUGCAACAGGUAATT against USO1: the median seed-adjusted z-score is 0.21 (inactive). Then CAUUAUCUCGUUUCCGGAATT against IFNGR2, with 0.148 (inactive); and CCAGCUCUUCUCUACCACATT against PAQR7, with -0.0406 (inactive); and GGCUACAACAUGACUCGUATT against FZD10, with -0.226 (inactive). Take CCGCAUAGCUCAUAGGAUATT against SMARCA2: the median seed-adjusted z-score was -0.458 (inactive). As for CCAUGGAUUUUGUACUGCUTT against VPS35, the median seed-adjusted z-score was -0.511 (inactive). In the case of GGAUAUAACGAGAAUGUCUTT against MED27 it was -1.62 (active); in that of GAUCCUAUCUUACUAACCATT against IL7R, 0 (inactive); in that of CCACUUUAAUAAACGUGCUTT against TIMM10, 0.0738 (inactive).

In the case of GAACAACUCUUGUGAGAUUTT against STC2, the median seed-adjusted z-score is -0.00039 (inactive). For CCAUCUAGAGUAUCACGCATT against CYGB, the median seed-adjusted z-score was -0.34 (inactive). Then GGAUUUGCCGAAUUAACAATT against RELB, with 1.16 (active). As for GGCUCAAGGGCUUUGCUGATT against ADSSL1, the median seed-adjusted z-score was 0.0976 (inactive). In the case of GCAUAGGAUUCAUUGAGUUTT against NME1, the median seed-adjusted z-score was 0.188 (inactive).

With CCAGCCCACUCAUCUCAUUTT against SNX30, the median seed-adjusted z-score was -0.157 (inactive). Take UCGAUGUACUGGAGACGGATT against NUCB1: the median seed-adjusted z-score was 0.232 (inactive). Then AAAUCCUUGGGUCAACAUUTT against NOX1, with -0.221 (inactive); and GGUCUGUACUGGGAUUCAUTT against PKD2L2, with -0.0723 (inactive); and GCCUGUCCUUCUCCAUUGATT against ISX, with 1.99 (active). In the case of GAAGAAUAGUGAUGCUCGATT against GRIA1, the median seed-adjusted z-score is 0.927 (inactive). With CAAUCCAUGUCAUAGGGAATT against ZNF702, the median seed-adjusted z-score was 0.204 (inactive).

As for GAUGGAUACCUCUACCUGATT against ZNF593, the median seed-adjusted z-score was 0.215 (inactive). For UGAUGGUUGUGACAAUUGUTT against SUPT4H1, the median seed-adjusted z-score is -1.01 (active). With GGAGGAUCAAUUUAUCAGATT against VDAC2, the median seed-adjusted z-score was 0.648 (inactive). In the case of CGACAAUCUAACUUCCGUATT against CYTH3 it was 0.196 (inactive). On to GGGAGAUCCUAGAACAAGATT against TAOK1, for which the median seed-adjusted z-score is -0.0533 (inactive). For the sequence CUUCAAAGGUGACAAGUAUTT against MMP24, the median seed-adjusted z-score is -1.28 (active).

Turning to GCAGCAUAAUGAAACGUGATT against ARPM1, the median seed-adjusted z-score is -0.0251 (inactive). With GCAUCCUUGUGUACAUGUGTT against USP41, the median seed-adjusted z-score is 0.808 (inactive).

Consider CUUCCUGGGUGUAAUGUUATT against IGSF1, for which the median seed-adjusted z-score was 0.258 (inactive). Consider GCCUCAUGUAAAACCCUAUTT against MYLK, for which the median seed-adjusted z-score was 0.0226 (inactive). In the case of ACGACUGCCUGGUCUUAAATT against ADAP2, the median seed-adjusted z-score is -1.1 (active). For GCACAAGACGAACUCAGUATT against UBE2J2, the median seed-adjusted z-score was -0.341 (inactive). Then GUCUUGACCUUGAACGCAATT against VIM, with 0.431 (inactive); and CAUCAAAUAUGACAACUUUTT against GALNTL4, with 0 (inactive).

Regarding GGCAGAACCUAUACCAGAATT against MED6, the median seed-adjusted z-score was -2.15 (active).

For the sequence CUAUGAUCUCAACCAAAUATT against CD248, the median seed-adjusted z-score was -0.0191 (inactive). Then GCACCCACGUCAUCCCUAATT against GRIN1, with -0.137 (inactive); and CAACGAAAAUCUAAAUGCATT against HMMR, with 0.389 (inactive). For CUCUAAUGUUAAUCCGAGATT against MED14, the median seed-adjusted z-score is -3.22 (active). Turning to GCCUAGAUGAGCGAAUUUATT against LSM3, the median seed-adjusted z-score was -1.36 (active).

Consider GCUGCGAGCUCGAAACUUUTT against SEC14L4, for which the median seed-adjusted z-score was -0.714 (inactive). In the case of CGACCUAAUCAUUCACAGUTT against CYP26C1, the median seed-adjusted z-score was -0.276 (inactive). In the case of GGACUACACGUACUUCUCATT against KIRREL3, the median seed-adjusted z-score was -0.206 (inactive).

Consider GCAUGAGUGUUGAUAGGUATT against AGTR2, for which the median seed-adjusted z-score was 0.204 (inactive). GGUGAAUCAUUUGAACUGATT against RCL1: the median seed-adjusted z-score is 0.0807 (inactive).

Consider CGAACACCGGUGAGGUAUATT against SNRPD3, for which the median seed-adjusted z-score was -2.69 (active). With CAGAAUAUAUGACAGGAAATT against YY1, the median seed-adjusted z-score is 1.94 (active). GCAUUGGUCUAGAGCUUUATT against SCPEP1: the median seed-adjusted z-score was -0.99 (inactive). On to GAGUCAUAGUUGCAGCUGATT against PSMB5, for which the median seed-adjusted z-score is -1.37 (active).

GCUUCUAUAUUCAUGCUAATT against DDX6: the median seed-adjusted z-score was 1.12 (active).

For the sequence CGACUACCCAUACUCUCCATT against CDC34, the median seed-adjusted z-score is 0 (inactive). In the case of GGGCUGGAAUUACUAUGGATT against CCNH, the median seed-adjusted z-score is -0.659 (inactive).

With CCUCAACUAUCAGAACAAUTT against KLF10, the median seed-adjusted z-score is 0.616 (inactive). With CCACAUGCUUCAAACAUCATT against TOR1A, the median seed-adjusted z-score is -0.231 (inactive). Consider CCUUACGAAUCAUAAGAUATT against ZNF708, for which the median seed-adjusted z-score is 0.0562 (inactive). Regarding CAGUGACUGUUGUUGGUCUTT against PKD1L3, the median seed-adjusted z-score was -0.658 (inactive).
